These results are taken from PubChem BioAssay (NCATS).

A number with no mark means an inactive call. The rule behind the calls is not given here.
Potency is the fitted concentration of half-maximal effect.

In this test the test system is HIV-1 nucleocapsid protein NCp7 (binding to TG oligonucleotide). In words: HIV Nucleocapsid (AID 346).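 Note: potency is for inhibitors that block NC binding and lower polarization.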 To be noted: HIV-1 NC / fluorescein-TGTGTGTG probe, fluorescence polarization. How it is done: NCGC Assay Overview: HIV-1 nucleocapsid protein (HIV-1 NC) is a small (6.5 kDa) basic zinc-finger protein which participates in packaging of viral genomic RNA. The spacing and metal-chelating residues (3 Cys, 1 His) of the Cys-X2-Cys-X4-His-X4-Cys Zn fingers are conserved among all known retroviruses (J. Med. Chem. 1998, 41, 1371-1381). HIV-1 NC was assayed for its binding to the consensus sequence single-stranded 5'-TGTGTGTG. […] High salt was included to increase the stringency of binding and inhibitor screen. Reducing agents and zinc were present to stabilize the nucleocapsid zinc-finger protein.
NCGC Assay Protocol Summary: Buffer. Hepes pH 7.5, 250mM NaCl, 1uM ZnCl2. 0.004% polyethylene glycol 20000. TCEP (100 uM) and 2-Mercaptoethanol (5 mM), added fresh the day of the experiment. Reagents/Controls. 10 nM TG4xF only in columns 3 and 4 as negative control. 10 nM TG4xF/100 nM HIV-1 NC in columns 1, 2, 5-48. Titration of control compound NSC-13778 (from 20 mM, then 1:2) pin-transferred to column 2. Assay Steps. Two uL of reagents were dispensed to 1536-well Kalypsys black plates. The plates were centrifuged for 1 min at 1000 rpm. Compounds and controls (20 nL) were transferred via Kalypsys PinTool. The plates were incubated for 1 hr at room temperature, and then read on ViewLux (Perkin-Elmer). High-throughput CCD imager using fluorescein polarization filter set and 45 seconds exposure time.
As to `Cn1c(=O)c(CCc2ccccc2)nc2cnc(N3CCOCC3)nc21`, the Potency was more than 20 µM.
For `c1cn(-c2cc(-c3ccc4c(c3)OCO4)ncn2)cn1` the value was more than 20 µM; for `Cc1noc(C)c1-c1ccc2ncnc(Nc3ccccc3)c2c1`, more than 20 µM.
For `O=C(c1cnccn1)N1CCC[C@@]2(CCN(Cc3nccs3)C2)C1`, the Potency was more than 20 µM.
To `N#CCCn1c(=O)c(-c2cccs2)nc2cnc(Oc3ccccc3)nc21` belongs more than 20 µM.
`COc1ncc2nc(C)c(=O)n(CCc3ccccc3)c2n1`: the Potency was more than 20 µM.
To `COC(=O)N1CCC[C@@]2(CCN(Cc3cc(C(F)(F)F)cc(C(F)(F)F)c3)C2)C1` belongs more than 20 µM; to `COc1ccc(-n2c(=O)c(CCc3ccccc3)nc3cnc(OC)nc32)cc1`, more than 20 µM.
For `COc1ccccc1CN1CC[C@@]2(CCCN(C(=O)c3cccc(F)c3)C2)C1` the value was more than 20 µM.
Consider `Cn1c(=O)c(CCc2ccccc2)nc2cnc(Oc3ccccc3)nc21`, for which the Potency was more than 20 µM.
As to `CS(=O)(=O)Nc1cccc(-c2nc(Nc3ccncc3)c3ccccc3n2)c1`, the Potency was more than 20 µM.
Consider `CCNc1ncc2nc(-c3ccc(Cl)cc3)c(=O)n(Cc3ccc(F)cc3)c2n1`, for which the Potency is 14 µM.
For the compound `CC(C)NC(=O)N1CCCC2(CCN(C(=O)c3cccn3C)CC2)C1`, the Potency was more than 20 µM.
Consider `COc1ccc(NC(=O)N2CC[C@@]3(CCCN(C(=O)c4csnn4)C3)C2)cc1`, for which the Potency was more than 20 µM.
With `COc1ccccc1-c1ccc2ncnc(N(C)C)c2c1`, the Potency is more than 20 µM.
Consider `O=C(c1cnccn1)N1CCC[C@@]2(CCN(C(c3ccccc3)c3ccccc3)C2)C1`, for which the Potency is more than 20 µM.
In the case of `O=c1c(-c2cccs2)nc2cncnc2n1-c1ccccc1`, the Potency was 18.2 µM.
For `CNc1ccnc(-c2c(C)noc2C)n1` the value was more than 20 µM; for `Cn1cccc1C(=O)N1CCC2(CC1)CN(Cc1cc(C(F)(F)F)cc(C(F)(F)F)c1)C2`, more than 20 µM.
For the compound `COc1cccc(-c2cc(N(C)Cc3ccco3)ncn2)c1`, the Potency is more than 20 µM.
As for `c1ccc(-c2ccc(N3CC4(CCNCC4)C3)cc2)cc1`, the Potency is more than 20 µM.
Take `COCCn1c(=O)c(-c2cccc(C#N)c2)nc2cnc(N3CCNCC3)nc21`: the Potency was more than 20 µM.
For `N#CCCn1c(=O)cnc2cnc(N3CCOCC3)nc21` the value was more than 20 µM; for `O=C(c1ccco1)N1CCC2(CC1)CCN(c1ccccc1)CC2`, more than 20 µM.
Regarding `COc1ccccc1CN1CC2(CCN(C(=O)c3cccc(F)c3)CC2)C1`, the Potency is more than 20 µM.
`Cc1noc(C)c1-c1cc(N2CCN(C)CC2)ncn1`: the Potency was more than 20 µM.
In the case of `Cc1cnc(CNc2ncncc2-c2ccccc2C(F)(F)F)cn1`, the Potency was more than 20 µM.
Regarding `COc1ccc(C(=O)N2CCC3(CCCN(Cc4cc(C(F)(F)F)cc(C(F)(F)F)c4)C3)CC2)cc1`, the Potency was more than 4 µM.
For the compound `COc1ccc(NC(=O)N2CC[C@@]3(CCCN(C(=O)c4cccc(F)c4)C3)C2)cc1`, the Potency is more than 20 µM.
Turning to `O=C(Oc1ccccc1)N1CCC2(CCCN(c3ccccc3)C2)CC1`, the Potency was more than 20 µM.
For `CS(=O)(=O)Nc1cccc(-c2cncnc2NCc2ccccc2)c1` the value was more than 20 µM; for `Cc1nc2cnc(N3CCNCC3)nc2n(-c2ccccc2)c1=O`, more than 20 µM.
For `CN(Cc1ccco1)c1ncncc1-c1ccc2c(c1)OCO2` the value was more than 20 µM; for `COc1cccc(Cn2c(=O)c(C)nc3cnc(OCc4ccccc4)nc32)c1`, more than 20 µM; for `COc1ccccc1CNc1nc(-c2cccc(C#N)c2)nc2ccccc12`, more than 20 µM.
With `COC(=O)N1CCC2(CC1)CN(c1ccncc1)C2`, the Potency was more than 20 µM.
For `c1cncc(-c2ccc3ncnc(N4CCNCC4)c3c2)c1` the value was more than 20 µM; for `O=C(c1cccc(F)c1)N1CCC[C@@]2(CCN(Cc3ccncc3)C2)C1`, more than 20 µM; for `O=c1c(-c2cc(F)cc(F)c2)nc2cnc(N3CCOCC3)nc2n1Cc1ccc(F)cc1`, more than 20 µM.
With `CN1CCN(c2ncc3nc(-c4cccs4)c(=O)n(CCC#N)c3n2)CC1`, the Potency was 15.3 µM.
